In PubChem BioAssay AID1159580 (chemical genetic matrix, 2015):
Screen size: about 5,500 compounds; about 2,000 (36%) were called active. Roughly 18% stayed inconclusive and do not appear here. No stated cut-off is given here; in the data, active means normalized growth mostly below about 0.91 (no sharp cut-off); inconclusive means no clear call, values can overlap the other calls; inactive means mostly above about 0.92. This is one part of the list.

Experiment: chemical genetic growth profiling, strain panel (AID 1159580);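 further: tested at 20 µM; growth read once vehicle control cultures reached saturation at 30 °C; 1 = growth at the plate median or of vehicle wells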
Conditions: S. cerevisiae deletion strains, growth OD
[1] = locus YHR030C, strain SLT2, stronger effect = lower value
[2] = locus YHR079C, strain IRE1, stronger effect = lower value
[3] = locus YJL095W, strain BCK1, stronger effect = lower value
[4] = locus YJR066W, strain TOR1, stronger effect = lower value
[5] = locus YLR113W, strain HOG1, stronger effect = lower value
[6] = locus YNL183C, strain NPR1, stronger effect = lower value
[7] = locus YOR231W, strain MKK1, stronger effect = lower value
[8] = locus YPL256C, strain CLN2, stronger effect = lower value
[9] = locus YAL040C, strain CLN3, stronger effect = lower value
[10] = locus YCL061C, strain MRC1 (second series), stronger effect = lower value
[11] = locus YDR150W, strain NUM1, stronger effect = lower value
[12] = locus YDR363W, strain ESC2, stronger effect = lower value
[13] = locus YER002W, strain NOP16, stronger effect = lower value
[14] = locus YMR263W, strain SAP30, stronger effect = lower value
[15] = locus YMR307W, strain GAS1, stronger effect = lower value
[16] = locus YNL128W, strain TEP1, stronger effect = lower value
[17] = locus YNL153C, strain GIM3, stronger effect = lower value
[18] = locus YNL175C, strain NOP13, stronger effect = lower value
[19] = locus YNL197C, strain WHI3, stronger effect = lower value
[20] = locus YNL224C, strain SQS1, stronger effect = lower value
[21] = locus YOR083W, strain WHI5 (second series), stronger effect = lower value
[22] = locus YJR075W, strain HOC1, stronger effect = lower value
[23] = locus YPL055C, strain LGE1, stronger effect = lower value
[24] = locus YPL241C, strain CIN2, stronger effect = lower value
[25] = locus YNL322C, strain KRE1, stronger effect = lower value

Measured: normalized growth

C[N+]12CC[C@@]34c5ccccc5N5C(=O)CC6OCC=C(C1)[C@H](CC32)[C@@H]6C54 (some centres not stated)
inactive: [1] 1.02 | [2] 1 | [3] 0.99 | [4] 0.942 | [5] 0.995 | [6] 0.933 | [7] 0.998 | [8] 0.986

N[C@@H](Cn1cc(I)c(=O)[nH]c1=O)C(=O)O
inactive: [9] 0.979 | [10] 0.992 | [11] 0.988 | [12] 1.01 | [13] 0.979 | [14] 1 | [15] 0.992 | [16] 0.977 | [17] 1.03 | [18] 0.993 | [19] 1 | [20] 0.99 | [21] 0.998

CCCn1c(=O)[nH]c(=O)c2[nH]cnc21
inactive: [9] 1.05 | [10] 1.01 | [12] 1.02 | [13] 0.999 | locus YGR229C, strain SMI1, stronger effect = lower value 1 | [22] 1 | [18] 1.01 | [19] 1.01 | [20] 1 | [21] 1 | [23] 1.02 | [24] 1.01

O=c1[nH]c(=O)n([C@H]2C[C@H](O)[C@@H](CO)O2)cc1/C=C/Br
inactive: locus YAL013W, strain DEP1, stronger effect = lower value 1.02 | [9] 0.98 | [10] 1 | [11] 0.994 | [12] 1.03 | [13] 0.977 | [14] 0.998 | [15] 1.01 | [16] 0.944 | [17] 0.999 | [18] 0.964 | [19] 0.936 | [20] 0.994 | [25] 0.999 | [21] 0.999 | [23] 0.998 | [24] 0.99

COc1ccc(CCCOc2cc(CCn3ccnc3)ccc2OC)cc1
inactive: [13] 1.03

CCCCOc1cc(CC2CNC(=O)N2)ccc1OC (configuration not stated)
inactive: locus YAL021C, strain ccr4, stronger effect = lower value 0.939 | locus YAL026C, strain drs2, stronger effect = lower value 1 | locus YAL030W, strain snc1, stronger effect = lower value 1.01 | [9] 1.08 | locus YBL061C, strain skt5, stronger effect = lower value 0.998 | locus YBR009C, strain hhf1, stronger effect = lower value 1.06 | locus YBR023C, strain chs3, stronger effect = lower value 0.992 | locus YBR171W, strain sec66, stronger effect = lower value 0.984 | locus YBR231C, strain swc5, stronger effect = lower value 1.01 | locus YBR279W, strain paf1, stronger effect = lower value 0.999 | locus YCL011C, strain gbp2, stronger effect = lower value 0.984 | locus YCL016C, strain dcc1, stronger effect = lower value 1 | [10] 1 | locus YCL061C, strain MRC1, stronger effect = lower value 0.985 | locus YCL069W, strain vba3, stronger effect = lower value 0.994 | locus YCR088W, strain abp1, stronger effect = lower value 0.987 | locus YDL005C, strain med2, stronger effect = lower value 0.986 | locus YDL040C, strain nat1, stronger effect = lower value 0.999 | locus YDR001C, strain nth1, stronger effect = lower value 0.988 | locus YDR069C, strain doa4, stronger effect = lower value 1.01 | locus YDR137W, strain rgp1, stronger effect = lower value 0.971 | [11] 1.01 | locus YDR159W, strain sac3, stronger effect = lower value 1.07 | locus YDR195W, strain ref2 0.992 | locus YDR297W, strain sur2, stronger effect = lower value 0.993 | locus YDR334W, strain swr1, stronger effect = lower value 0.968 | locus YDR335W, strain msn5, stronger effect = lower value 0.98 | locus YDR392W, strain spt3, stronger effect = lower value 0.975 | locus YEL003W, strain gim4, stronger effect = lower value 0.998 | locus YEL037C, strain rad23, stronger effect = lower value 0.994 | locus YEL061C, strain CIN8 (second series), stronger effect = lower value 0.981 | [13] 1.01 | locus YER015W, strain faa2, stronger effect = lower value 0.994 | locus YER016W, strain bim1, stronger effect = lower value 1.01 | locus YER111C, strain swi4, stronger effect = lower value 1.01 | locus YER155C, strain BEM2 (second series), stronger effect = lower value 1.04 | locus YFR010W, strain ubp6, stronger effect = lower value 0.994 | locus YGL167C, strain pmr1, stronger effect = lower value 1 | locus YGL173C, strain kem1, stronger effect = lower value 0.991 | locus YGL227W, strain vid30, stronger effect = lower value 1 | locus YGL240W, strain doc1, stronger effect = lower value 1.04 | locus YGL253W, strain hxk2, stronger effect = lower value 0.999 | locus YHR013C, strain ard1, stronger effect = lower value 0.979 | locus YHR027C, strain rpn1, stronger effect = lower value 0.992 | [1] 0.97 | [2] 0.973 | locus YHR142W, strain chs7, stronger effect = lower value 0.914 | locus YJL092W, strain hpr5, stronger effect = lower value 0.967 | locus YJL095W, strain BCK1 (second series), stronger effect = lower value 0.989 | [3] 0.978 | locus YJL115W, strain asf1, stronger effect = lower value 0.99 | locus YJL129C, strain trk1, stronger effect = lower value 0.965 | locus YJL154C, strain vps35, stronger effect = lower value 0.993 | locus YJL164C, strain tpk1, stronger effect = lower value 0.972 | locus YJL166W, strain qcr8, stronger effect = lower value 0.996 | locus YJL187C, strain SWE1, stronger effect = lower value 0.998 | [4] 0.935 | [22] 1.01 | locus YKL160W, strain elf1, stronger effect = lower value 0.954 | locus YKR026C, strain gcn3, stronger effect = lower value 0.981 | locus YKR091W, strain srl3, stronger effect = lower value 0.989 | locus YLL001W, strain dnm1, stronger effect = lower value 0.988 | locus YLL026W, stronger effect = lower value 0.998 | locus YLL041C, strain sdh2, stronger effect = lower value 0.984 | locus YLR027C, strain aat2, stronger effect = lower value 0.982 | [5] 0.978 | locus YLR221C, strain rsa3, stronger effect = lower value 0.971 | locus YLR258W, strain gsy2, stronger effect = lower value 1.02 | locus YLR262C, strain YPT6 (second series), stronger effect = lower value 1 | locus YLR320W, strain mms22, stronger effect = lower value 1.02 | locus YLR342W, strain FKS1, stronger effect = lower value 1 | locus YLR357W, strain rsc2, stronger effect = lower value 1.02 | locus YLR370C, strain arc18, stronger effect = lower value 0.978 | locus YLR384C, strain iki3, stronger effect = lower value 0.993 | locus YML120C, strain ndi1, stronger effect = lower value 0.968 | locus YMR058W, strain fet3, stronger effect = lower value 0.978 | locus YMR125W, strain sto1, stronger effect = lower value 1.02 | locus YMR129W, stronger effect = lower value 0.992 | locus YMR205C, strain PFK2, stronger effect = lower value 1.06 | locus YMR231W, strain pep5, stronger effect = lower value 1 | locus YNL071W, strain lat1, stronger effect = lower value 0.987 | [16] 1.01 | [18] 1.02 | [6] 0.956 | [19] 1.03 | locus YNL209W, strain ssb2, stronger effect = lower value 1 | [20] 1.01 | locus YNL248C, strain rpa49, stronger effect = lower value 0.93 | locus YNL322C, strain KRE1 (second series), stronger effect = lower value 0.987 | [25] 1.02 | locus YNR049C, strain mso1, stronger effect = lower value 0.992 | locus YOR001W, strain rrp6, stronger effect = lower value 0.951 | locus YOR070C, strain gyp1, stronger effect = lower value 1.01 | locus YOR080W, strain dia2, stronger effect = lower value 0.99 | [21] 1 | locus YOR083W, strain WHI5, stronger effect = lower value 0.944 | locus YOR106W, strain vam3, stronger effect = lower value 0.958 | [7] 0.976 | locus YOR265W, strain rbl2, stronger effect = lower value 0.998 | locus YOR270C, strain vph1, stronger effect = lower value 0.94 | locus YOR290C, strain snf2, stronger effect = lower value 0.987 | locus YPL051W, strain arl3, stronger effect = lower value 0.963 | locus YPL078C, strain atp4, stronger effect = lower value 0.921 | locus YPL106C, strain sse1, stronger effect = lower value 1.04 | locus YPL240C, strain hsp82, stronger effect = lower value 0.99 | [8] 0.948
